Experimental data from PubChem BioAssay (NCI).
About 83,000 compounds went through this panel and 20% of them were active in at least one assay; those are over-represented in the sample as a whole.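 Single-dose data. Exposure time 48 hours. Values below 10 considered active.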 The source made the active and inactive calls.

Tests used:
Assay in all cases: NCI-60 one-dose screen, 48 h (100 = growth as untreated, 0 = no growth, -100 = all killed)
Details in all cases: 10 µM unless noted
[1] = test system: NCI-H23 lung
[2] = test system: NCI-H226 lung
[3] = test system: NCI-H322M lung
[4] = test system: HOP-62 NSCLC
[5] = test system: NCI-H460 lung
[6] = test system: HOP-92 NSCLC
[7] = test system: NCI-H522 lung
[8] = test system: A549/ATCC NSCLC
[9] = test system: 786-0 renal
[10] = test system: COLO 205 colon

Measured: growth

CN(C)C(CNc1oc(-c2cccc3ccccc23)nc1C#N)c1ccco1 (stereo not given)
inactive: [1] 97.1% | [2] 101% | [3] 99.9% | [4] 94.9% | [5] 101% | [6] 94% | [7] 86.9% | [8] 91.6% | [9] 90.1% | [10] 93.1%

O=C(Nc1ccc2ncnc(Nc3cccc(C(F)(F)F)c3)c2c1)c1cccs1
inactive: [1] 30.2% | [2] 67.6% | [3] 40.7% | [4] 58.4% | [5] 22.5% | [6] 67.6% | [7] 33.8% | [8] 32.4% | [9] 57% | [10] 24.1%

CC1(c2ccccc2Cl)NC(=O)NC1=O (stereo not given)
inactive: [1] 95.2% | [2] 98.6% | [3] 98.8% | [4] 86.4% | [5] 106% | [6] 83.1% | [7] 85% | [8] 91.2% | [9] 99.2% | [10] 108%

COc1ccc(C(=O)c2cc(OC)c(OC)c(OC)c2)cc1OC(=O)CCl
active: [5] 8.25% | [7] -12.4%
inactive: [1] 24% | [2] 109% | [3] 44.5% | [4] 22% | [6] 52.9% | [8] 23% | [9] 28.7% | [10] 16.4%

C(=C\c1cn(-c2ccccc2)nc1-c1ccccc1)/c1nnc(-c2c[nH]c3ccccc23)o1
inactive: [1] 51% | [2] 57.3% | [3] 80.3% | [4] 38.9% | [5] 14.1% | [6] 60.2% | [7] 61.5% | [8] 46.7% | [9] 40.6% | [10] 31.8%

Cc1cc(NC(=O)CNc2nc(Oc3ccc(F)cc3)nc(-c3ccc(F)cc3)n2)ccc1Cl
inactive: [1] 98.1% | [2] 98.9% | [3] 98.7% | [4] 94.5% | [5] 99.3% | [6] 97.7% | [7] 85.7% | [8] 87.1% | [9] 99.5% | [10] 112%

C=C1C(=O)O[C@H]2[C@H]1CC/C(COC(=O)c1cccnc1N)=C\CC[C@@]1(C)O[C@@H]21
inactive: [1] 33.9% | [2] 26.7% | [3] 87% | [4] 22.8% | [8] 28.4%
active: [5] 5.22% | [6] 8.05% | [7] -15.3% | [9] 9.12% | [10] -76.5%

CCC[S@@](=O)c1ccc2nc(NC(=O)OC)[nH]c2c1
inactive: [1] 93.3% | [2] 85.6% | [3] 96% | [4] 66.2% | [5] 99.5% | [6] 84% | [7] 59.9% | [8] 65.7% | [9] 91.6% | [10] 96.4%

C=C1C(=O)O[C@H]2[C@H]1CC/C(COC(=O)CCC(=O)OC/C1=C/CC[C@@]3(C)O[C@H]3[C@H]3OC(=O)C(=C)[C@@H]3CC1)=C\CC[C@@]1(C)O[C@@H]21
active: [6] -1.85% | [7] -69.2% | [10] -55%
inactive: [1] 58.5% | [2] 84.3% | [3] 96.1% | [4] 85.7% | [5] 93.9% | [8] 88.7% | [9] 40.7%

CCCCCCCCCCCCCC1=NCC[N+]1(CCO)Cc1ccccc1 (stereo not given)
active: [1] -67% | [2] -30.2% | [3] -6.75% | [4] -82.6% | [5] -81.3% | [6] -73.1% | [7] -82.6% | [8] -68.8% | [9] -80.5% | [10] -75.5%

Cc1nnc(/N=C2\NC(=O)/C(=C/c3ccsc3)S2)s1
inactive: [1] 89.8% | [2] 96% | [3] 92.2% | [4] 80.8% | [5] 67.5% | [6] 96.6% | [7] 78.1% | [8] 100% | [9] 94.6% | [10] 92.2%

Cc1ccn2c3c(c(C(=O)O)c2c1)C(=O)c1ccccc1C3=O
active: [1] 2.03% | [3] 6.55% | [5] -22.4% | [8] -39.6%
inactive: [2] 114% | [4] 45.5% | [6] 96.8% | [7] 82.5% | [9] 84.2% | [10] 42.1%

O=C(Nc1cc(Br)ccn1)c1cc2cc(Nc3nc(-c4ccccc4)nc4ccccc34)ccc2oc1=O
inactive: [1] 98.6% | [2] 117% | [3] 111% | [4] 103% | [5] 106% | [6] 105% | [7] 95.2% | [8] 104% | [9] 94.2% | [10] 105%

Cc1cnc(-c2ccc(-c3ccc(NC(=O)Nc4c(F)cc(F)cc4F)cc3F)c3c2C(=O)NC3)[nH]1
active: [5] -29.5%
inactive: [1] 20.8% | [2] 65.6% | [3] 43.1% | [4] 53.2% | [6] 70.8% | [7] 37.2% | [8] 45.2% | [9] 23.1% | [10] 20.5%

COc1cc(-c2cn(-c3ccc(Cl)c(Cl)c3)c(=O)[nH]2)cc(OC)c1OC
active: [4] -1.73%
inactive: [1] 92.4% | [2] 93.1% | [3] 69.7% | [5] 96.7% | [6] 82% | [7] 74.5% | [8] 89.7% | [9] 14.4% | [10] 105%

Cn1c2ccccc2c2c(OC(=O)c3ccccc3)c3c(nc21)-c1ccccc1C3
inactive: [1] 86.1% | [2] 100% | [3] 92.9% | [4] 73.1% | [5] 105% | [6] 91.5% | [7] 58.2% | [8] 93.1% | [9] 96.9% | [10] 121%

CC(=O)c1cnc(-c2ccccc2)nc1CBr
inactive: [1] 87.7% | [2] 92.1% | [3] 102% | [4] 94.3% | [5] 98.2% | [6] 58.7% | [8] 99% | [9] 86.3% | [10] 36.9%
active: [7] -23.4%

COC(=O)[C@]1(C)CCC[C@]2(C)[C@H]3C[C@H]4C(C(C)C)=C[C@]3(CC[C@H]21)[C@@H]1C(=O)N(CCC#N)C(=O)[C@@H]14
inactive: [1] 93.7% | [2] 81.9% | [3] 109% | [4] 89.9% | [5] 101% | [6] 81.1% | [7] 75.3% | [8] 86% | [9] 99.7% | [10] 94.7%

COc1ccc(/C=C/C(=O)/C=C(/C=C/c2ccc(OC)c(OC)c2)OB(F)F)cc1OC
inactive: [1] 52.3% | [2] 57.1% | [3] 103% | [4] 83.5% | [5] 21.8% | [6] 56.8% | [8] 60.8% | [9] 12.5%
active: [7] -32.4% | [10] -23.2%

C=C1C(=O)O[C@H]2[C@H]1CC/C(COC(=O)CCCCCCC(=O)OC/C1=C/CC[C@@]3(C)O[C@H]3[C@H]3OC(=O)C(=C)[C@@H]3CC1)=C\CC[C@@]1(C)O[C@@H]21
active: [7] -81% | [10] -64.6%
inactive: [1] 25.1% | [2] 65.2% | [3] 99.5% | [4] 83.6% | [5] 77.7% | [6] 34% | [8] 97.2% | [9] 20.9%
